About 83,000 compounds went through this panel and 20% of them were active in at least one assay; those are over-represented in the sample as a whole.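 Assay: single dose, 48 h. Readout: percent growth (0 = no net growth; negative = cell death). Active: <10.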 The source made the active and inactive calls.
Tests used:
Assay in all cases: NCI-60 one-dose screen, 48 h (100 = growth as untreated, 0 = no growth, -100 = all killed)
Settings in all cases: 10 µM unless noted
RPMI-8226 leukemia = tested on: RPMI-8226 leukemia
OVCAR-8 ovarian = tested on: OVCAR-8 ovarian
OVCAR-5 ovarian = tested on: OVCAR-5 ovarian
OVCAR-4 ovarian = tested on: OVCAR-4 ovarian
SK-OV-3 ovarian = tested on: SK-OV-3 ovarian
IGROV1 ovarian = tested on: IGROV1 ovarian
OVCAR-3 ovarian = tested on: OVCAR-3 ovarian
HS 578T breast = tested on: HS 578T breast
NCI/ADR-RES ovarian = tested on: NCI/ADR-RES ovarian
T-47D breast = tested on: T-47D breast

Measured: growth

CCN(CC)CCNC(=O)C(Cl)=C1C(Cl)=C(Cl)C(Cl)=C1Cl
inactive: RPMI-8226 leukemia 30.6% | OVCAR-8 ovarian 15.8% | OVCAR-5 ovarian 120% | OVCAR-4 ovarian 41.9% | SK-OV-3 ovarian 58.7% | IGROV1 ovarian 59.1% | OVCAR-3 ovarian 40.1% | HS 578T breast 82.2% | NCI/ADR-RES ovarian 44.7% | T-47D breast 56.6%

CC(C)CCNCC(O)Cn1c2ccccc2c2ccccc21 (centres undefined)
inactive: OVCAR-5 ovarian 41.3% | OVCAR-4 ovarian 21.8% | SK-OV-3 ovarian 28.5% | IGROV1 ovarian 10.3% | HS 578T breast 24.3% | NCI/ADR-RES ovarian 20% | T-47D breast 12.2%
active: RPMI-8226 leukemia -24% | OVCAR-8 ovarian 6.95% | OVCAR-3 ovarian -36.2%

CCOC(=O)C1=CN(C)C=C(C(=O)OCC)C1c1cc(Br)c(OCC)c(OC)c1
inactive: OVCAR-8 ovarian 56.8% | OVCAR-5 ovarian 63.5% | OVCAR-4 ovarian 54.9% | SK-OV-3 ovarian 86.4% | IGROV1 ovarian 35.6% | OVCAR-3 ovarian 64.9% | HS 578T breast 62.9% | NCI/ADR-RES ovarian 73% | T-47D breast 74.9%
active: RPMI-8226 leukemia 8.87%

COc1cc(C2C3=C(COC3=O)N(CCO)c3cc4c(cc32)OCCO4)cc(OC)c1O (centres undefined)
active: OVCAR-3 ovarian -31%
inactive: RPMI-8226 leukemia 32.4% | OVCAR-8 ovarian 27.4% | OVCAR-5 ovarian 87.4% | OVCAR-4 ovarian 40.3% | SK-OV-3 ovarian 24.5% | IGROV1 ovarian 27.1% | HS 578T breast 21.9% | NCI/ADR-RES ovarian 82.9% | T-47D breast 33.4%

COc1ccc(N)c(-c2cc3c(c4c2[nH]c2ccc(OC)cc24)CCCC3)c1
inactive: RPMI-8226 leukemia 68.5% | OVCAR-8 ovarian 87.4% | OVCAR-5 ovarian 95.5% | OVCAR-4 ovarian 93.3% | SK-OV-3 ovarian 77.3% | IGROV1 ovarian 71.1% | OVCAR-3 ovarian 86.1% | HS 578T breast 85.9% | NCI/ADR-RES ovarian 85.7%

O=NN(C(=O)NC1CCC(C(=O)O)CC1)C1CCC(C(=O)O)CC1 (centres undefined)
inactive: RPMI-8226 leukemia 81.8% | OVCAR-8 ovarian 99.7% | OVCAR-5 ovarian 97.4% | OVCAR-4 ovarian 95.8% | SK-OV-3 ovarian 114% | IGROV1 ovarian 107% | OVCAR-3 ovarian 113% | HS 578T breast 107% | NCI/ADR-RES ovarian 108%

COc1ccc(Cn2c(Br)c3c(c2Br)-c2nc(NC(=O)c4ccc(OC)cc4)sc2CC3)cc1
inactive: RPMI-8226 leukemia 71.8% | OVCAR-8 ovarian 61.4% | OVCAR-5 ovarian 79.4% | OVCAR-4 ovarian 49.7% | SK-OV-3 ovarian 72.9% | IGROV1 ovarian 38.2% | OVCAR-3 ovarian 88.6% | HS 578T breast 58.1% | NCI/ADR-RES ovarian 74.7% | T-47D breast 68.7%

O=C(Nc1ccc(I)cc1F)c1cc(F)ccc1O
active: RPMI-8226 leukemia -33.8% | OVCAR-8 ovarian 6.16% | SK-OV-3 ovarian -6.45% | OVCAR-3 ovarian 6.68% | HS 578T breast -3.33% | NCI/ADR-RES ovarian 4.19%
inactive: OVCAR-5 ovarian 23.6% | OVCAR-4 ovarian 12.4% | IGROV1 ovarian 12.7%

COc1cc(CNC(=O)c2ccsc2Nc2ccnc(C(F)(F)F)c2)ccc1O
inactive: RPMI-8226 leukemia 91% | OVCAR-8 ovarian 102% | OVCAR-5 ovarian 107% | OVCAR-4 ovarian 105% | SK-OV-3 ovarian 97.3% | IGROV1 ovarian 105% | OVCAR-3 ovarian 105% | HS 578T breast 104% | NCI/ADR-RES ovarian 95.4%

COc1cccc(C2=NN3C(C2)c2ccccc2OC3c2ccc(/C=C3\SC(=O)NC3=O)cc2)c1 (centres undefined)
inactive: RPMI-8226 leukemia 99.4% | OVCAR-8 ovarian 94.8% | OVCAR-5 ovarian 108% | OVCAR-4 ovarian 103% | SK-OV-3 ovarian 96.8% | IGROV1 ovarian 100% | OVCAR-3 ovarian 102% | HS 578T breast 96.4% | NCI/ADR-RES ovarian 111% | T-47D breast 100%

CC(=O)c1ccc(Cc2ccc(C(C)=O)s2)s1
inactive: RPMI-8226 leukemia 95.2% | OVCAR-8 ovarian 107% | OVCAR-5 ovarian 100% | OVCAR-4 ovarian 96.5% | SK-OV-3 ovarian 109% | IGROV1 ovarian 96.1% | OVCAR-3 ovarian 100% | HS 578T breast 109% | NCI/ADR-RES ovarian 106%

COc1ccc(-c2nsc3c2NC(=O)CC3c2cccc(OC)c2)cc1 (centres undefined)
inactive: RPMI-8226 leukemia 12.1% | OVCAR-8 ovarian 45.9% | OVCAR-5 ovarian 52.9% | OVCAR-4 ovarian 39.9% | SK-OV-3 ovarian 14.2% | IGROV1 ovarian 45.5% | HS 578T breast 28.5% | NCI/ADR-RES ovarian 32.4%
active: OVCAR-3 ovarian -18.6%

Cc1cc(OC(=O)c2ccc([N+](=O)[O-])cc2)nc2[nH]c(=O)sc12
inactive: RPMI-8226 leukemia 99.8% | OVCAR-8 ovarian 102% | OVCAR-5 ovarian 105% | OVCAR-4 ovarian 98.7% | SK-OV-3 ovarian 115% | IGROV1 ovarian 96.9% | OVCAR-3 ovarian 108% | HS 578T breast 95.7% | NCI/ADR-RES ovarian 104% | T-47D breast 99.7%

O=C1OC(c2ccccc2)(c2ccccc2)c2ccsc21
inactive: RPMI-8226 leukemia 89.1% | OVCAR-8 ovarian 101% | OVCAR-5 ovarian 95.7% | OVCAR-4 ovarian 107% | SK-OV-3 ovarian 102% | IGROV1 ovarian 107% | OVCAR-3 ovarian 100% | HS 578T breast 103% | NCI/ADR-RES ovarian 115% | T-47D breast 104%

O=C(Nc1ccc(Cl)cc1)c1cc2ccccc2cc1OP(=O)(O)O
inactive: OVCAR-8 ovarian 27.9% | OVCAR-5 ovarian 69.1% | OVCAR-4 ovarian 25% | SK-OV-3 ovarian 19% | OVCAR-3 ovarian 10.7% | HS 578T breast 32.9% | NCI/ADR-RES ovarian 16.6% | T-47D breast 25.4%
active: RPMI-8226 leukemia -10.1% | IGROV1 ovarian -1.26%

O=[N+]([O-])c1cc2c(ccc3occc32)o1
inactive: RPMI-8226 leukemia 36.5% | OVCAR-8 ovarian 30% | OVCAR-5 ovarian 72.7% | OVCAR-4 ovarian 66.6% | SK-OV-3 ovarian 14.7% | IGROV1 ovarian 27.1% | OVCAR-3 ovarian 39.4% | HS 578T breast 50.4% | NCI/ADR-RES ovarian 29.2% | T-47D breast 95.1%

Nc1ccc(-c2nn3c(CCC(=O)c4nc5ncccc5[nH]4)nnc3s2)c(O)c1
inactive: RPMI-8226 leukemia 101% | OVCAR-8 ovarian 98.2% | OVCAR-5 ovarian 95% | OVCAR-4 ovarian 98% | SK-OV-3 ovarian 91.4% | IGROV1 ovarian 70.9% | OVCAR-3 ovarian 100% | HS 578T breast 74% | NCI/ADR-RES ovarian 93.8% | T-47D breast 87.1%

COc1ccccc1C(=O)O/N=C(\N)Cc1cccc2ccccc12
active: OVCAR-3 ovarian 4.24%
inactive: RPMI-8226 leukemia 73.4% | OVCAR-8 ovarian 78.6% | OVCAR-5 ovarian 95.2% | OVCAR-4 ovarian 62.3% | SK-OV-3 ovarian 103% | IGROV1 ovarian 86.7% | HS 578T breast 97% | NCI/ADR-RES ovarian 69.8% | T-47D breast 93.3%

O=c1cc(NC2CCN(CCCc3ccccc3)CC2)c2cc(Cl)ccc2o1
active: RPMI-8226 leukemia -8.63% | OVCAR-8 ovarian -0.533% | SK-OV-3 ovarian 4.31% | IGROV1 ovarian -4.09% | OVCAR-3 ovarian -16.6% | HS 578T breast 2.69% | NCI/ADR-RES ovarian 6.68% | T-47D breast 4.55%
inactive: OVCAR-5 ovarian 30.5% | OVCAR-4 ovarian 12.7%

O=c1oc2ccc(F)cc2c(=O)n1-c1ccc(I)cc1F
active: RPMI-8226 leukemia -20.4% | OVCAR-8 ovarian 8.61% | SK-OV-3 ovarian -4.12% | OVCAR-3 ovarian 8.05% | HS 578T breast -4.95% | NCI/ADR-RES ovarian 2.32% | T-47D breast -16.2%
inactive: OVCAR-5 ovarian 22.2% | OVCAR-4 ovarian 12.4% | IGROV1 ovarian 17.2%

CC(C)(C)c1ccc(C2CC(=O)C3=C(C2)Nc2ccccc2N(C(=O)c2ccccc2Cl)C3c2ccc(F)cc2)cc1 (centres undefined)
inactive: RPMI-8226 leukemia 14.1% | OVCAR-5 ovarian 38.9% | SK-OV-3 ovarian 62.5% | HS 578T breast 81.5% | NCI/ADR-RES ovarian 24.3%
active: OVCAR-8 ovarian -12% | OVCAR-4 ovarian -68.3% | IGROV1 ovarian -26.7% | OVCAR-3 ovarian -28.5% | T-47D breast 9.46%

CC1=C(C(=O)OCC2CCN(C(=O)OC(C)(C)C)CC2)[C@@H](c2cccc(C#N)c2)C2=C(CC(C)(C)CC2=O)N1
inactive: RPMI-8226 leukemia 32.3% | OVCAR-8 ovarian 37.5% | OVCAR-5 ovarian 70.2% | OVCAR-4 ovarian 67.3% | SK-OV-3 ovarian 66.5% | IGROV1 ovarian 45.4% | OVCAR-3 ovarian 52.4% | HS 578T breast 64.5% | NCI/ADR-RES ovarian 44.7% | T-47D breast 56.1%

Cc1nn(-c2nc3ccccc3[nH]2)c2c1C(c1ccc(OCC(N)=O)cc1)CC(=O)N2 (centres undefined)
inactive: RPMI-8226 leukemia 126% | OVCAR-8 ovarian 107% | OVCAR-5 ovarian 102% | OVCAR-4 ovarian 108% | SK-OV-3 ovarian 106% | IGROV1 ovarian 109% | OVCAR-3 ovarian 111% | HS 578T breast 95% | NCI/ADR-RES ovarian 109% | T-47D breast 90.8%

Nc1cccc(Nc2cc(S(=O)(=O)O)c(N)c3c2C(=O)c2ccccc2C3=O)c1
inactive: RPMI-8226 leukemia 110% | OVCAR-8 ovarian 104% | OVCAR-5 ovarian 111% | OVCAR-4 ovarian 107% | SK-OV-3 ovarian 88.6% | IGROV1 ovarian 106% | OVCAR-3 ovarian 103% | HS 578T breast 107% | NCI/ADR-RES ovarian 106% | T-47D breast 93.1%

O=c1oc2ccc(-c3ccc(F)cc3F)cc2c(=O)n1-c1cccc(C(F)(F)F)c1
active: RPMI-8226 leukemia -6.6% | OVCAR-8 ovarian 8.92% | SK-OV-3 ovarian -9.56% | OVCAR-3 ovarian 7.84% | HS 578T breast 8.28% | NCI/ADR-RES ovarian 7.17% | T-47D breast -13.7%
inactive: OVCAR-5 ovarian 12.1% | OVCAR-4 ovarian 19.2% | IGROV1 ovarian 20.5%

CSc1nc2c(c(=O)n1C)N=C1c3ccccc3C(=O)C1C(c1ccccc1)N2 (centres undefined)
inactive: RPMI-8226 leukemia 94.9% | OVCAR-8 ovarian 77.7% | OVCAR-5 ovarian 87.9% | OVCAR-4 ovarian 72.6% | SK-OV-3 ovarian 72.4% | IGROV1 ovarian 30.4% | OVCAR-3 ovarian 39.4% | HS 578T breast 71.8% | NCI/ADR-RES ovarian 55.8% | T-47D breast 61.9%

CN1CCN(Cc2ccc(NC(=O)c3cncc(C#Cc4nc(N)nc5[nH]ncc45)c3)cc2C(F)(F)F)CC1
inactive: RPMI-8226 leukemia 55.2% | OVCAR-8 ovarian 100% | OVCAR-5 ovarian 108% | OVCAR-4 ovarian 88.8% | SK-OV-3 ovarian 122% | IGROV1 ovarian 109% | OVCAR-3 ovarian 66.5% | HS 578T breast 99.1% | NCI/ADR-RES ovarian 114% | T-47D breast 93.5%

CCOc1ccc2c(c1)CN(Cc1ccc(Cl)cc1)CO2
inactive: RPMI-8226 leukemia 43.3% | OVCAR-8 ovarian 34.1% | OVCAR-5 ovarian 90.9% | SK-OV-3 ovarian 13.5% | IGROV1 ovarian 71% | OVCAR-3 ovarian 22.2% | NCI/ADR-RES ovarian 43.7% | T-47D breast 52.4%
active: OVCAR-4 ovarian -27.4% | HS 578T breast -7.66%
